In the library only some 18% were active in any assay of this set; here they are far more common.
TDP1 cell noCPT – qHTS for Inhibitors of human tyrosyl-DNA phosphodiesterase 1 (TDP1): qHTS in cells in absence of CPT; Potency, µM (titrated, usually from 46.2 µM), without a hit: top-dose activity change, negative = growth inhibition, usual class: inhibitors; 420,000 tested, 15% active; DT40 Tdp1-/- hTDP1 cells, no CPT, ATP luminescence, 48 h; AID 686978, 2013; also: potency is read from the fitted curve at half-maximal effect; % is scaled to controls: 0 for no effect and ±100 for the full control effect; nearly all actives have a fitted effect of over 55% in size
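Chicken DT40 Tdp1-/- cells complemented with human TDP1, screened without camptothecin (DMSO vehicle only), 400 cells/well. Compounds pin-transferred, cells incubated at 37 °C for at least 48 hr. Growth read as ATP-dependent luminescence (CellTiter-Glo, 30 min at RT).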
DT40 TDP1 CPT – qHTS for Inhibitors of human tyrosyl-DNA phosphodiesterase 1 (TDP1): qHTS in cells in presence of CPT | chicken DT40 Tdp1-/-;hTDP1 cells + 20 nM CPT, ATP luminescence, 48 h | Potency, µM (top dose mostly 46.2 µM), for the others: at the highest dose activity change, negative = growth inhibition, actives largely listed as inhibitors | 420,000 tested, 12% active; also: potency is read from the fitted curve at half-maximal effect; % is scaled to controls: 0 for no effect and ±100 for the full control effect; nearly all actives have a fitted effect of over 55% in size
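Chicken DT40 Tdp1-/- cells stably complemented with human TDP1 were seeded at 400 cells/well in medium containing 20 nM camptothecin, exposed to pin-transferred compounds, and grown at 37 °C for at least 48 hr. Viability was read as ATP luminescence.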
IL1B secr inh – qHTS for Inhibitors of Inflammasome Signaling: IL-1-beta AlphaLISA Primary Screen; THP-1 LPS/ATP IL-1B secretion, AlphaLISA, 16 h; stronger effect = lower value; activity change, % at 57.5 µM; 360,000 tested, 4.7% active; in the data active = activity change below about -50%; inconclusive = mostly about -30% to -49%; also: % is scaled to controls: 0 for no effect and ±100 for the full control effect
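THP-1 cells pretreated 1 hr with compounds (up to 57.5 uM final), then stimulated with LPS (250 ng/mL final) plus ATP (1.25 mM final); secreted IL-1B measured by AlphaLISA after 16 hr, decreased signal indicating inhibition.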
TDP1 block – qHTS Assay for Inhibitors of Tyrosyl-DNA Phosphodiesterase (TDP1); Potency, µM (series often up to 130 µM), inactives show top-dose activity change, negative = inhibition, hits mostly inhibitors; 350,000 tested, 0.28% active; AID 485290, 2010; Tyrosyl-DNA phosphodiesterase 1 (Homo sapiens), Q9NUW8; recombinant TDP1, AlphaScreen DNA substrate cleavage; also: potency is read from the fitted curve at half-maximal effect; % is scaled to controls: 0 for no effect and ±100 for the full control effect; nearly all actives have a fitted effect of over 40% in size
Target sequence (Q9NUW8 whole entry, looked up): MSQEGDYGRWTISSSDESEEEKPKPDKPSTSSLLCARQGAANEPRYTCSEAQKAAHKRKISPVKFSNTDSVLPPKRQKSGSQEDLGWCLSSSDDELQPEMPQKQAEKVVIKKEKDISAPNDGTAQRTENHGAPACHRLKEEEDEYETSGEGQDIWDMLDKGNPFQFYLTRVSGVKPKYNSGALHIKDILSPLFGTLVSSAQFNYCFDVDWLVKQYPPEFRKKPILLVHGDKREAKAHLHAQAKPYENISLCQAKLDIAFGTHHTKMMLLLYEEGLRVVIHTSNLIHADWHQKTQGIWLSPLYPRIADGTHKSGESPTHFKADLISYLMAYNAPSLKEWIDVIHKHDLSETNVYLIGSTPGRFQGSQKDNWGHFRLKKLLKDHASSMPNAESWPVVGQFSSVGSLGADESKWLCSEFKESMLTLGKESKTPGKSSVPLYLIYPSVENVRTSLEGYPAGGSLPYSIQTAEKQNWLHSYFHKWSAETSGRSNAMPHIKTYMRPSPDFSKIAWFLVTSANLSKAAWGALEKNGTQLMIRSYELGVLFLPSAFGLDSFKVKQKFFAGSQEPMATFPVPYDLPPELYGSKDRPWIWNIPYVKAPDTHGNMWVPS
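AlphaScreen read-out: signal falls as enzyme removes the 3' tyrosine-FITC from a 5'-biotinylated DNA oligo (15 nM, 5 min, RT). Enzyme was E. coli-made recombinant Tdp1 at 1 nM, exposed to compound for 15 min beforehand; beads 10 ug/ml, 10 min.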
HepG2 viability – qHTS for Inhibitors of TGF-b: Cytotox Counterscreen; Potency, µM (highest dose often 46.1 µM), for the others: at the highest dose activity change, negative = cytotoxicity, usual class: cytotoxic; AID 588856, 2011; 410,000 tested, 0.76% active; HepG2 CAGA-GFP viability, ATP luminescence, 18 h; also: potency is read from the fitted curve at half-maximal effect
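HepG2 CAGA-GFP cells (1000/well, DMEM with 1% FBS) received compound, then TGF-beta at 500 pg/mL final, and were incubated 18 hours at 37 degrees C. Viability was read by CellTiter-Glo luminescence. Media-only wells were set as complete cell-killing and DMSO as no toxicity.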
TGFb SMAD3 inh – qHTS for Inhibitors of TGF-b; Potency, µM (highest dose often 46.1 µM), for the others: at the top dose activity, negative = inhibition, usual class: inhibitors; HepG2 CAGA-GFP TGF-b/SMAD3 reporter, GFP fluorescence, 18 h; TGF-beta stimulated, 500 pg/mL final; 410,000 tested, 1.2% active; AID 588855, 2011; also: potency is read from the fitted curve at half-maximal effect; % is scaled to controls: 0 for no effect and ±100 for the full control effect; nearly all actives have a fitted effect of over 65% in size
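Smad-responsive CAGA-GFP expression was quantified in HEPG2 cells exposed to compounds and 500 pg/mL final TGF-beta for 18 h at 37 degrees C; unstimulated wells defined full inhibition.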
The depositor's hits bear a star; ? = inconclusive; . = no result shown; [ ] = another dose, or the depositor's remark. Unless noted, calls follow the shape of the dose curve; as a rule, active = well fitted curve in the direction sought with a large enough effect; inconclusive = small, poorly fitted or top-dose-only effect, or another doubt; inactive = no such curve, though single readings can be large; an effect the other way counts as inactive or inconclusive.

SMILES | TDP1 cell noCPT | DT40 TDP1 CPT | IL1B secr inh | TDP1 block | HepG2 viability | TGFb SMAD3 inh
CCCc1ccc(S(=O)(=O)N/N=C(/C)c2ccc3c(c2)OCO3)cc1 | 6% | -11% | 16 | 2%[56.1 µM] | -20% | -22%
CCN(CC)S(=O)(=O)c1ccc(N/N=C/c2cccnc2)nc1 | -24% | -14% | -12 | 2% | -2% | 0%
CO[C@H]1O[C@H](CBr)[C@@H](OC(=O)c2ccccc2)[C@H](O)[C@H]1O | -8% | -6% | 24 | . | 5% | 0%
NC(C(=O)O)c1nn[nH]n1 (configuration not stated) | . | . | . | -4% | -16% | 0%
Cc1cccc(-c2nc(C#N)c(N3CCCCCC3)o2)c1 | ? | 29µM* | -57* | 11% | -16% | -7%
CC(C)c1ccc(C(=O)N2CCCC(c3cc(C(=O)NCc4ccccc4)no3)C2)cc1 (configuration not stated) | 15µM* | 13µM* | -1 | . | -34% | -10%
Cc1ccc(N2CCN(S(=O)(=O)c3ccc(F)c(C)c3)CC2)c(C)c1 | ? | ? | 22 | -5% | -20% | -13%
CC(=O)CCSc1nnc(-c2cccc(S(=O)(=O)N3CCOCC3)c2)o1 | -17% | -24% | -4 | . | -7% | -1%
COc1cccc(CNC(=O)COC(=O)c2cc([N+](=O)[O-])ccc2N2CCCC2)c1 | 23µM* | 16µM* | ? | 3% | 2% | ?
NCCNC(=O)c1c(O)c2cccc3c2n(c1=O)CCC3 | ? | -2% | -92* | . | -4% | ?
CC(C)Cc1cc(CN2CCC(CO)(Cc3cccc(C(F)(F)F)c3)CC2)[nH]n1 | ? | ? | -82* | -6% | 16µM* | ?
COc1cc(/C=C2/SC(=S)N(CC(=O)O)C2=O)ccc1OCC(=O)Nc1ccc(C)c(C)c1 | . | . | . | 13µM* | . | .
Cc1ccsc1C(=O)N/N=C/C=C/c1ccccc1[N+](=O)[O-] | ? | 21µM* | -4 | 8% | -13% | 0%
CCOCCCNc1nc2cc(OC)c(OC)cc2c2nc(-c3ccccc3)nn12 | 6.5µM* | 10µM* | . | -2% | 3% | 2%
CCc1ccc(NC(=O)Cn2ccn(-c3cccc(Cl)c3)c(=O)c2=O)cc1 | ? | ? | 31 | 1% | -10% | 2%
CC1(C(=O)NCc2cccc(Cl)c2)Cc2c(-c3cccc(C(N)=O)c3)ccnc2O1 (configuration not stated) | ? | ? | 73 | . | -5% | 2%
O=C(CS(=O)(=O)c1ccc(Cl)cc1)N1CCN(c2ccccc2)CC1 | -26% | 0% | -20 | . | -37% | ?
CC(C)CCOc1ccc(CO[C@@H]2[C@H]3OC(C)(C)O[C@H]3O[C@@H]2C(O)CO)cc1 (some centres not stated) | ? | ? | 1 | . | 8% | -3%
Cc1ccc(S(=O)(=O)N2CCCCC2)cc1C(=O)N(C)CC(=O)Nc1ccc(Cl)c(C(F)(F)F)c1 | ? | ? | -56* | 1% | -6% | 2%
O=C(NCCc1ccccc1)C1CCC(CNS(=O)(=O)c2cccc3cccnc23)CC1 (configuration not stated) | 23µM* | 16µM* | -15 | . | -37% | -27%
COc1ccc(OC)c(NC(=O)CSc2nc3ccccc3c3nc4ccccc4n23)c1 | . | . | . | -1% | . | .

From PubChem BioAssay
